Composite z-score, z-score and outcome data for twelve compounds are collected here from PubChem BioAssay.

Structures are written as SMILES. For part of these data: Potency and affinity values are given separately. Inconclusive results are not listed. Active and inactive are the calls of the source.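 How the source made its calls, unless noted: active means fitted dose curve reaches 40% lysis signal rise at or below the highest valid concentration tested for that sample; inconclusive means flat fit between 30% and 70%, or poor curve fit; inactive means signal falls, stays flat within 30%, or no crossing.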

Experiment [1] in a line: small molecules captured by biotinylated probe aFSTL3 – biochemical, small-molecule microarray, fluorescence 635/667, stem cell growth factor project, primary screen (AID 1064).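 Further: measures binding of the biotinylated anti-FSTL3 antibody to printed compounds.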 Conditions: higher = more signal.
A short description of experiment [2]: binders from COS7 lysate, DM2A8 probe, primary screen, torsin A project, cell lysate, small-molecule microarray, fluorescence 635/667 (AID 1065). Conditions: higher = more signal, COS7 lysate expressing mutant human TOR1A.
A short description of experiment [3]: small molecules captured by biotinylated probe aFGF2 – biochemical, small-molecule microarray, fluorescence 635/667, stem cell growth factor project, primary screen (AID 1067).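 Further: measures binding of biotinylated aFGF2 protein to printed compounds on slides; z-score merges feature fluorescence and signal-to-noise across triplicate slides.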 Conditions: higher = more signal.
Experiment [4] is described as follows: small molecules captured by biotinylated probe aFGF10 – biochemical, small-molecule microarray, fluorescence 635/667, stem cell growth factor project, primary screen (AID 1071).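 Further: score merges 667 nm spot intensity and signal to noise from triplicate slides.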 As to conditions: higher = more signal.
Experiment [5] has as its target Neurogenic locus notch homolog protein 2 (Homo sapiens) (UniProt Q04721). Nature of the experiment: small molecules binding Notch2 protein – biochemical, small-molecule microarray, 635 nm fluorescence, stem cell growth factors, primary screen (AID 1073). Conditions: higher = more signal.
For experiment [6], the target named is Pro-neuregulin-1, membrane-bound isoform (Homo sapiens) (UniProt Q02297). The experiment is described as follows: small molecules binding neuregulin-1 protein – biochemical, small-molecule microarray, fluorescence 635/667, psychiatric disease protein project, primary screen (AID 1075).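 Further: score combines 667 nm spot fluorescence with signal to noise.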 Conditions: NRG1 binding, 635 nm fluorescence, higher = more signal.
Chain of Pro-neuregulin-1, membrane-bound isoform (Homo sapiens) (Q02297 whole entry, looked up, the tested form may be a part, canonical isoform): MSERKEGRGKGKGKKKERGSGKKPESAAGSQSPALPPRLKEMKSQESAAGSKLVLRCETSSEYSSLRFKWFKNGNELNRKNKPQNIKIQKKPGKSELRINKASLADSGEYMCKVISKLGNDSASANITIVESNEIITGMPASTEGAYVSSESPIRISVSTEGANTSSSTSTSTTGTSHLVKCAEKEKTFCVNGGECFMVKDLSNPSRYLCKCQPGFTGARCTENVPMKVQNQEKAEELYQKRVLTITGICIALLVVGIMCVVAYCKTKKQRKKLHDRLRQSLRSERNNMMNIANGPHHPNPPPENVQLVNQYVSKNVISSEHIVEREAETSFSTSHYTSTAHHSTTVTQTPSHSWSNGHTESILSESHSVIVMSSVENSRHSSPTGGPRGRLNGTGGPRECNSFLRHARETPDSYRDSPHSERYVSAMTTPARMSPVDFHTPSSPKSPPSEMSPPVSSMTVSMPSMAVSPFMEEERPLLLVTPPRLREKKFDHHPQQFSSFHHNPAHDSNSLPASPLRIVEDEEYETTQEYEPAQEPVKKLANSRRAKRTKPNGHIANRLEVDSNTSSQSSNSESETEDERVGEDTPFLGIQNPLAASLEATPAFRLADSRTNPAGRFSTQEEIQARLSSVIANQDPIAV
The subject of experiment [7] is Neuregulin-1 EGF-like domain. The experiment is described as follows: small molecules binding NRG1 EGF domain – biochemical, small-molecule microarray, 635 nm fluorescence, primary screen (AID 1081).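 Further: binding of the protein to compounds printed on small-molecule microarray slides.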 As to conditions: higher = more signal.
Experiment [8] is described as follows: FRG1 expression reporter modulators in myotubes – cell-based, C2C12 myotubes, firefly/Renilla luciferase, luminescence, FRG1 inhibition for FSHD, primary screen (AID 1084). As to conditions: FRG1 promoter luciferase, higher = more signal, called active from +8 up or from −8 down.
Experiment [9] in a line: small molecules captured by biotinylated probe aFST – biochemical, small-molecule microarray, fluorescence 635/667, stem cell growth factor project, primary screen (AID 1086).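 Further: score merges 667 nm fluorescence with signal-to-noise of each printed compound spot.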 As to conditions: higher = more signal.
Experiment [10] is described as follows: binders of probe aHhip on microarray, primary screen, stem cell growth factor project, biochemical, small-molecule microarray, fluorescence 635/667 (AID 1087).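 Further: score merges spot fluorescence at 667nm with spot signal to noise ratio.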 As to conditions: higher = more signal.
The test system of experiment [11] is PRMT1 (protein arginine N-methyltransferase 1). The experiment is described as follows: small molecules binding arginine methyltransferase PRMT1 – biochemical, small-molecule microarray, 635 nm fluorescence, primary screen (AID 1088).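 Further: binding of Prmt1 protein to compounds spotted on small-molecule microarray slides.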 Conditions: higher = more signal.
The nature of experiment [12]: growth effects on S. cerevisiae YJM789 – YJM789 clinical isolate, OD600, 24 h, basal, primary screen (AID 1089).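 Further: growth of clinical yeast isolate S. cerevisiae YJM 789 seeded 1000 cells per well.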 As to conditions: higher = more signal, called active from +8 up or from −8 down.
Experiment [13] can be described thus: S. pombe growth modifiers, basal conditions – strain 972, OD600, 24 h, no modulator, primary screen (AID 1090).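 Further: basal condition with compound alone and no growth modifier present.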 Conditions: S. pombe 972 growth, higher = more signal, called active from +8 up or from −8 down.
Experiment [14] is described as follows: budding yeast growth modifiers under rapamycin – strain BY4716, OD600, 96 h, primary screen (AID 1091). Conditions: S. cerevisiae BY4716 + rapamycin, higher = more signal, called active from +8 up or from −8 down.
For experiment [15], the target named is Torsin-1A-interacting protein 2 (Homo sapiens) (UniProt Q8NFQ8). The experiment is described as follows: small molecules binding lysate-expressed LULL1 – cell lysate, human LULL1 lysate, 635/667 nm fluorescence, primary screen (AID 1092).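 Further: probe is lysate of COS7 cells overexpressing human LULL1; score merges per-feature 667 nm fluorescence with signal-to-noise.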 Conditions: small-molecule microarray, hLULL1 lysate binding, 635 nm fluorescence; higher = more signal.
Chain of Torsin-1A-interacting protein 2 (Homo sapiens) (Q8NFQ8 whole entry, looked up): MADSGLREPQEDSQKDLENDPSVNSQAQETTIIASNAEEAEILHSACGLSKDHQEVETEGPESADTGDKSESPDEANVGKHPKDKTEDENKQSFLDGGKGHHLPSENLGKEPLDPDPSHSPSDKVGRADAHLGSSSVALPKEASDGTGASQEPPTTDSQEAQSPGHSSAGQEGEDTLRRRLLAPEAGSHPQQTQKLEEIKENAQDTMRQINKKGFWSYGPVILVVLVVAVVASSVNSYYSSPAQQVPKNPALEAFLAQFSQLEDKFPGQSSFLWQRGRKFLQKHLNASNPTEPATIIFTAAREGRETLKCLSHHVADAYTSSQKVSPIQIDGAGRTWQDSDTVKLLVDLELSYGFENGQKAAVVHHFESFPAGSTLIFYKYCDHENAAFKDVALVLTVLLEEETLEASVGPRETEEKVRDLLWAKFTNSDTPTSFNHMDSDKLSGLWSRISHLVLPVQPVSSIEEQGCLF
Experiment [16] is described as follows: optical density change of DRC41 E. coli – strain DRC41, OD650, 24 h, E. coli filamentation project, primary screen (AID 1093).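 Further: MC1000 strain lacking acrAB efflux and sulA so SOS filamentation is blocked.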 Conditions: E. coli DRC41 growth, higher = more signal, called active from +8 up or from −8 down.
Experiment [17] is described as follows: fungal growth arrest, C. neoformans – Alamar Blue, cherry-picks, dose response (AID 686998;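 active means falling signal with fitted half-maximal potency no higher than twice the top valid tested dose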). Conditions: Cryptococcus neoformans growth, 24 h; series mostly up to 35 µM.
Experiment [18] can be described thus: C. neoformans lysis by adenylate kinase leakage – AK release luminescence, cherry-picks, dose response (AID 687000).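 Further: luminescent detection of adenylate kinase leaking from lysed yeast; 0% = median neutral control signal and 100% = double that signal.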 Conditions: 4 h, 100% = twice the neutral-control signal; series mostly up to 15 µM.
The nature of experiment [19]: viability loss in HepG2 hepatoma cells – cell-based, cherry-picks, set 2, cytotoxicity control, dose response (AID 687002;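 active means a dose-response fit showing signal loss, with half-maximal concentration no higher than twice the top tested dose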). As to conditions: ATP luminescence (CellTiter-Glo), 48 h; series mostly up to 26 µM.

Chain of Neurogenic locus notch homolog protein 2 (Homo sapiens) (Q04721 whole entry, looked up, canonical isoform): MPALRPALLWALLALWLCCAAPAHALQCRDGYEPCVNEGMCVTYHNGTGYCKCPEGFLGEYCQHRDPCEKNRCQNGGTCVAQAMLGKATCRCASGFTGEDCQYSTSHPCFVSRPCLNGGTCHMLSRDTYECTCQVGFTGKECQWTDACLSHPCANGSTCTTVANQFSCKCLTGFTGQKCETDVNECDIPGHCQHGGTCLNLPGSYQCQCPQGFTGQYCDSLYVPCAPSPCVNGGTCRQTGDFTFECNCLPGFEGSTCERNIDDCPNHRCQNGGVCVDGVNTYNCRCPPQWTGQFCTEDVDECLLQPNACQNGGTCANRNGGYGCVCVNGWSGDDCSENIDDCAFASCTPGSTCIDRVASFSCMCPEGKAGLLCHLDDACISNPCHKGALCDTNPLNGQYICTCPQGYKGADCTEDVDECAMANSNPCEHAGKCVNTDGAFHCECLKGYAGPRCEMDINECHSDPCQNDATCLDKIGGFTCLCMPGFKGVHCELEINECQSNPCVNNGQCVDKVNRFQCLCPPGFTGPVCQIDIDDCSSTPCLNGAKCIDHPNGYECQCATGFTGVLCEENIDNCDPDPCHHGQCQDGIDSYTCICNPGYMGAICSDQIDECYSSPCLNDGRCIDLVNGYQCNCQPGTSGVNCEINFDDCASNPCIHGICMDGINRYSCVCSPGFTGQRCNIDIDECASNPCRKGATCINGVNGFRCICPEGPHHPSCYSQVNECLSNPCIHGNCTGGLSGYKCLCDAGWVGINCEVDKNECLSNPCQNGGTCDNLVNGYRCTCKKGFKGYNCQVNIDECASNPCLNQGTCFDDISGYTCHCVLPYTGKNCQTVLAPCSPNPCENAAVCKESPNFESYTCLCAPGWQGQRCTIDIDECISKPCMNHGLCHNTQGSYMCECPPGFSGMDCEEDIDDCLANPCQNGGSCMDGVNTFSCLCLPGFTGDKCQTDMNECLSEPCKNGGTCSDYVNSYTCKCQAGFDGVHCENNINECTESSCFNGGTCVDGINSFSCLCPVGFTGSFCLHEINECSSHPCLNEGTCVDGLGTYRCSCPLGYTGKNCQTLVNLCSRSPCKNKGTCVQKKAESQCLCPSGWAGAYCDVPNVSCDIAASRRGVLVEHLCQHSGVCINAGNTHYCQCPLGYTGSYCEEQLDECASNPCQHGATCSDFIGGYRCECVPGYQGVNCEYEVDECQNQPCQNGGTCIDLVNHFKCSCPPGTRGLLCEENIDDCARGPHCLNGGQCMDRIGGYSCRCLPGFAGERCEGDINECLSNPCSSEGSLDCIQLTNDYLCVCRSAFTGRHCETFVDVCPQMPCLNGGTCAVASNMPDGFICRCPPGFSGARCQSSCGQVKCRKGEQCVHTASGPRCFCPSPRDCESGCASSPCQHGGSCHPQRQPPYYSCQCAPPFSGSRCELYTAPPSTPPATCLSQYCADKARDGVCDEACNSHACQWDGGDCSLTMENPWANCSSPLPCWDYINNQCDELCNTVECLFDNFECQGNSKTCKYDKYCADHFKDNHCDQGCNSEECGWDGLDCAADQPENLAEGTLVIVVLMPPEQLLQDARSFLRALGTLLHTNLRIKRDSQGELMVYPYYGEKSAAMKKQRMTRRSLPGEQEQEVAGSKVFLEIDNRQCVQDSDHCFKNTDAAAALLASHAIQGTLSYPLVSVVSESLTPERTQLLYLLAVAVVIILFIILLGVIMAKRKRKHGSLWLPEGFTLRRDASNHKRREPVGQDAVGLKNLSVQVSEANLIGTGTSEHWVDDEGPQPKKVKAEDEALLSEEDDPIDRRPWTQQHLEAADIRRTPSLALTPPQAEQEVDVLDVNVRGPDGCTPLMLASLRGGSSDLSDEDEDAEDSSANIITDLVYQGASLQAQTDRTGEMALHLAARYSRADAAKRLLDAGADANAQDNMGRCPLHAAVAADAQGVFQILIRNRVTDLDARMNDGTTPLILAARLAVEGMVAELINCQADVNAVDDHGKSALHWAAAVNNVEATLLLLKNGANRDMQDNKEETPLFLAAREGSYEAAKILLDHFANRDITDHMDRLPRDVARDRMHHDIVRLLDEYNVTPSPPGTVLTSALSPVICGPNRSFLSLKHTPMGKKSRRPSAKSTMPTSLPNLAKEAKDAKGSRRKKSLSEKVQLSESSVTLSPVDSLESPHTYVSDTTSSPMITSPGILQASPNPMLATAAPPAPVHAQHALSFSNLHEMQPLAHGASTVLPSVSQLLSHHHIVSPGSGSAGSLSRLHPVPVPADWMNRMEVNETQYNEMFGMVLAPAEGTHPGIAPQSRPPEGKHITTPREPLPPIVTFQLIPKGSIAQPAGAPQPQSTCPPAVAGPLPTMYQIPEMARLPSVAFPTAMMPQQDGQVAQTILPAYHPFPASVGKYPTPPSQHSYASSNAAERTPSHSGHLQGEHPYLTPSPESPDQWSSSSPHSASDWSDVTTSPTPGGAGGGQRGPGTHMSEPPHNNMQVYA

As for `CCCC[C@@H](O)C1=C(C)C[C@H]2C(=O)N(C)C(=O)[C@H]2[C@H]1CO`, the composite z-score is -0.275 in experiment [1]; -0.305 in [2]; -0.12 in experiment [3]; 0.469 in [4]; 0.109 in [5]; 0.11 in experiment [6]. Besides, the composite z-score in experiment [7] is -0.0165; in experiment [9], -0.176; in experiment [10] it was -0.318; in experiment [11] it was 0.54; in [15], 1.31. Further, the z-score is -0.645 (inactive) in experiment [8]; -0.219 (inactive) in [12]; -1.6 (inactive) in experiment [13]; -1.19 (inactive) in experiment [14]; 2.68 (inactive) in experiment [16].
`C=C(COC)C(=O)CC[C@H](OC(=O)c1ccccc1-c1ccccc1C(=O)O)c1ccccc1OCCO`: the composite z-score in experiment [1] was 0.181; in [2] it was 0.607; in experiment [3] it was -0.129; in experiment [4], 0.247; in experiment [5] it was -0.453; in experiment [6], 0.867. Further, the composite z-score in [7] was 0.761; in experiment [9], -0.0824; in [10] it was -0.16; in experiment [11], 1.56; in experiment [15] it was 1.13. Moreover, the z-score in experiment [8] was -0.621 (inactive); in [12] it was -0.0355 (inactive); in experiment [13], -1.37 (inactive); in experiment [14], -1.08 (inactive); in [16] it was 1.4 (inactive).
`COC(=O)C1=CC(CCCO)=CC(C2CC2)N(Cc2cc3c(cc2Br)OCO3)C=C1C(=O)OC` (stereo not given): the composite z-score in [1] is 1.74; in experiment [2] it was 2.08; in experiment [3], -0.0656; in [4], -0.435; in experiment [5], 0.728; in experiment [6] it was 2.22. Moreover, the composite z-score in [7] is 1.3; in experiment [9], 0.796; in experiment [10], -0.0645; in experiment [11], 1.54; in [15], 3. In addition, the z-score is -0.0234 (inactive) in [8]; -1.04 (inactive) in [12]; -2.22 (inactive) in [13]; -1.23 (inactive) in experiment [14]; -0.741 (inactive) in experiment [16].
Take `Cc1ccc(N2C(=O)c3ccccc3[C@](C)(C(=O)NC3CC3)[C@@H]2c2ccc(CO)cc2)nc1`: the composite z-score in [1] was 0.879; in experiment [2] it was -0.241; in [3], -0.0948; in experiment [4], -0.325; in experiment [5], -0.344; in experiment [6], -0.474. In addition, the composite z-score in experiment [7] was -0.0515; in experiment [9] it was 0.406; in [10], -0.0047; in experiment [11], -0.349; in experiment [15] it was 0.244. Also, the z-score in experiment [8] was 0.843 (inactive); in [12], 0.0474 (inactive); in [13], -0.981 (inactive); in [14], -0.69 (inactive); in [16], 0.949 (inactive).
As to `C#CCN1C(C(=O)OCC)OC[C@H]1c1ccccc1` (stereo not given in full), the composite z-score in [1] was -0.551; in experiment [2], 2.59; in experiment [3], -0.128; in experiment [4], 0.389; in experiment [5], 0.678; in experiment [6], 0.0354. Also, the composite z-score in [7] was -0.143; in [9], -0.0006; in experiment [10], -0.492; in experiment [11], 0.52; in experiment [15] it was 3.77. For the same compound, the z-score in experiment [8] was -1.77 (inactive); in [12], -1.51 (inactive); in [13], -2.08 (inactive); in experiment [14] it was -1.95 (inactive); in experiment [16], 1.92 (inactive).
Consider `C[C@@H]1CN([C@H](C)CO)S(=O)(=O)c2ccc(C#Cc3ccc(F)cc3)cc2O[C@H]1CN(C)C(=O)NC1CCCC1`, for which the compound was called inactive in [17], in experiment [18] and in experiment [19].
For the compound `CN(C[C@H]1N[C@@H](CO)[C@H]1c1ccc(-c2cccc(F)c2)cc1)S(C)(=O)=O`, the compound was classed as inactive in experiment [17] and in [18].
For `COCCOC(=O)N1C(=O)[C@@]2(c3cc(C#CCNC(N)=O)ccc31)[C@H](c1ccccc1OCCO)N1[C@H](c3ccccc3)[C@H](c3ccccc3)OC(=O)[C@H]1[C@@H]2C(=O)Nc1nc2ccccc2s1`, the composite z-score is 0.171 in experiment [1]; 1.05 in [2]; -0.0893 in experiment [3]; 0.158 in experiment [4]; 0.931 in experiment [5]; 0.582 in experiment [6]. The composite z-score in experiment [7] came out at 0.627; in experiment [9] it was 0.986; in experiment [10], 0.0623; in experiment [11] it was 1.28; in [15] it was 1.58. The z-score in experiment [8] was 1.18 (inactive); in [12] it was 0.314 (inactive); in experiment [13], -0.364 (inactive); in experiment [14], 1.99 (inactive); in [16] it was 2.67 (inactive).
Turning to `O=c1n(-c2ccccc2)c(=O)n2n1CC(COc1ccccc1)=C1[C@@H](CCc3ccccc3)OB(O)C[C@@H]12`, the composite z-score in [1] was -0.62; in [2] it was -0.128; in experiment [3], -0.031; in experiment [4] it was 0.96; in experiment [5] it was 0.893; in [6], 0.97. Also, the composite z-score is 0.706 in experiment [7]; 0.642 in experiment [9]; 0.0524 in experiment [10]; 1.42 in [11]; 1.39 in experiment [15]. Besides, the z-score was -4.24 (inactive) in experiment [8]; 0.173 (inactive) in [12]; -3.03 (inactive) in experiment [13]; -1.44 (inactive) in experiment [14]; 1.92 (inactive) in experiment [16].
As to `C[C@@H](OCc1ccccc1)C1NC(=O)[C@@]23C(=O)N[C@@H](Cc4ccccc4)C2[C@H](C)[C@@]2(C)O[C@H]2C3/C=C/C/C=C\CNC(=O)[C@@H]2CCCN2C1=O` (stereo not given in full), the composite z-score was -0.0401 in experiment [1]; -0.332 in experiment [2]; -0.146 in experiment [3]; -0.595 in [4]; -0.571 in [5]; -0.52 in [6]. Besides, the composite z-score in [7] is 0.633; in experiment [9] it was -0.111; in experiment [10], -0.343; in [11], -0.449; in experiment [15], -0.139. The z-score in experiment [8] is 1.91 (inactive); in experiment [12], -0.399 (inactive); in [13], -0.985 (inactive); in experiment [14], -0.266 (inactive); in experiment [16], 2.34 (inactive).
For the compound `COCCCNC(=O)[C@@]1(CCS(=O)(=O)c2ccccc2)N=C(c2ccc(OCCCO)cc2)O[C@H]1c1ccccc1CN=[N+]=[N-]`, the composite z-score in experiment [1] was 1.06; in [2], 0.865; in experiment [3], 0.331; in [4], 1.12; in experiment [5] it was 1.25; in [6], 1.01. Moreover, the composite z-score in [7] was 1.22; in experiment [9] it was 1.25; in experiment [10] it was 0.0515; in experiment [11], 1.54; in experiment [15], 2.65. The z-score in experiment [8] is -0.891 (inactive); in experiment [12] it was -1.61 (inactive); in experiment [13] it was -1.21 (inactive); in experiment [14], 0.468 (inactive); in experiment [16], 2.4 (inactive).
For `C#CCOc1ccc(C[C@H]2C(=O)O[C@H](Cc3ccccc3)[C@H](/C=C/C3CC3)N2CC#C)cc1`, the composite z-score in experiment [1] was 0.372; in experiment [2] it was 0.259; in experiment [3] it was -0.14; in experiment [4] it was -0.118; in experiment [5], -0.487; in experiment [6], -0.13. Moreover, the composite z-score is 0.141 in experiment [7]; -0.652 in experiment [9]; -0.0074 in experiment [10]; -0.746 in experiment [11]; 0.408 in experiment [15]. The z-score in experiment [8] is -4.41 (inactive); in experiment [12], 1.35 (inactive); in experiment [13], -0.795 (inactive); in [14] it was 0.519 (inactive); in experiment [16] it was 2.04 (inactive).
